High-throughput results as filed in PubChem BioAssay.
KDM5B inh = inhibitors of human KDM5B histone demethylase. Q9UGL1. Potency, µM (top dose mostly 57.7 µM), actives largely listed as inhibitors. 220,000 tested, 2.6% active. AID 1347165. KDM5B demethylase, FDH-coupled NADH fluorescence (FDH is formaldehyde dehydrogenase); active means well fitted inhibition curve with a large enough effect; further: nearly all actives have a fitted effect of over 70% in size
Target sequence (Q9UGL1 whole entry, looked up): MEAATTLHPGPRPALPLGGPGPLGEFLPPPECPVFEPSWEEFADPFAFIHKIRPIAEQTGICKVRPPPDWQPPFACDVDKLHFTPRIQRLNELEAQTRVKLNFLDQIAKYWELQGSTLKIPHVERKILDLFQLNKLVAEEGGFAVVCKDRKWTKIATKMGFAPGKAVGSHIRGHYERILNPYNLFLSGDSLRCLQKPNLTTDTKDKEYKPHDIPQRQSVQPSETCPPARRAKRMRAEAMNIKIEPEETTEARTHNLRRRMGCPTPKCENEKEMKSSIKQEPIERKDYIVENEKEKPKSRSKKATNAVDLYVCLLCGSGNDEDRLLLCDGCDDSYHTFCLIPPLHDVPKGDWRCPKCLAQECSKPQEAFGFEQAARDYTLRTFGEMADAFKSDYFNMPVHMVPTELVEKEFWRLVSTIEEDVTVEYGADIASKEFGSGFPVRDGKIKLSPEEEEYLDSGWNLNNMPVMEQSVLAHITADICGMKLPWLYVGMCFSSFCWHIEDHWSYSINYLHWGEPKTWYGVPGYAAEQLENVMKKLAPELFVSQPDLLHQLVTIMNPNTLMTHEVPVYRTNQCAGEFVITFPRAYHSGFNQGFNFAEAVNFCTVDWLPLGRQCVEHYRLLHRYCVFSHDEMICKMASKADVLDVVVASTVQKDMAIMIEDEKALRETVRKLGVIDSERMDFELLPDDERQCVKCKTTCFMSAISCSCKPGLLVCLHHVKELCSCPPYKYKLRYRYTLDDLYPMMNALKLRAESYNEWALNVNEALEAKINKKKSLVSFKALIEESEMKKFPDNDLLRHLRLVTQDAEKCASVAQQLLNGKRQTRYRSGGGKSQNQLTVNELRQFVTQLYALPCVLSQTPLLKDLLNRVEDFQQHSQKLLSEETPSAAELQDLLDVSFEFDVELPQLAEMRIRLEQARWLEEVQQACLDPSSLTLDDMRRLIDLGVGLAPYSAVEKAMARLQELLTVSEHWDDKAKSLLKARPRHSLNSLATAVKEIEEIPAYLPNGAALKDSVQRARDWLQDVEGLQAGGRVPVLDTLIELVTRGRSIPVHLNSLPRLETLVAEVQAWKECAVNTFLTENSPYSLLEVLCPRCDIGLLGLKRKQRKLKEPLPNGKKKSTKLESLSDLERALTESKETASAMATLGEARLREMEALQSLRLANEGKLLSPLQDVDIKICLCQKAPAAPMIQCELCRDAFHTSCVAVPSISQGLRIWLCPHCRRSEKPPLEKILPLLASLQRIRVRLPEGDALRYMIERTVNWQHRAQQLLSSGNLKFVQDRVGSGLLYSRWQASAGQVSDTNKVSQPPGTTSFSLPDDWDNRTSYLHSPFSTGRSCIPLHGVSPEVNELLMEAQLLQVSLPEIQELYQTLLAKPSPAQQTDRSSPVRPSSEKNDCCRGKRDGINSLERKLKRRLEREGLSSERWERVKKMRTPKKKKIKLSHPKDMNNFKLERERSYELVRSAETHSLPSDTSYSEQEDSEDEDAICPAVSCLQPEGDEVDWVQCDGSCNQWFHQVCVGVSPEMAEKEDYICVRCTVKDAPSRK
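Coupled FDH/NAD⁺ fluorescence readout. KDM5BΔAP 200 nM final; compound titration, 10 min RT preincubation; substrate mix 12.5 µM H3K4me3, 25 µM 2-OG, 50 µM Fe(II), 100 µM ascorbate, 0.25 mM NAD⁺, 0.25 U/mL FDH; ΔRFU over 30 min.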
Hits are given with their value; . = inactive. The full list was thinned out, with hits kept by preference.

SMILES | KDM5B inh
CCN(CC)C(=O)c1c(-c2ccc(F)cc2)noc1[C@H](C)O | .
CC1(C(=O)Nc2ccncc2)CCCc2cnc(Nc3ccccc3)nc21 (stereo not drawn) | .
CN(C)C(=O)c1ccnc2[nH]ccc12 | 126µM
CC(C)c1ccc(/C=N/NC(=O)c2ccccc2)cc1 | .
CCc1ccc(NC(=O)C(C#N)=C2CCCCC2)cc1 | .
CCOc1cccc(OCCn2c(-c3ccc(OC)cc3)nc3ccccc3c2=O)c1 | .
O=C(Nc1nnc(-c2ccccc2)o1)C1CCN(S(=O)(=O)c2cccc(Cl)c2Cl)CC1 | .
O=C(NCCc1cccnc1)c1ccc(F)cc1F | .
CCCOC(=O)c1ccc(Nc2nc(C(=O)OCC)nc3ccccc23)cc1 | .
Cc1ccccc1C(=O)N1CCCN(c2cc(-c3ccccc3)[nH]n2)CC1 | .
O=C(NCc1ccc(-n2cccn2)cc1)c1ccc(F)cc1Br | .
COC(=O)[C@@H](C)NC(=O)NCc1ccc(C)cc1 | .
CC(C)CCN1CCCC2(C1)C(=NC1CCCC1)NC(=O)N2c1cc(F)cc(F)c1 (stereo not drawn) | .
COc1ccc(CCC(=O)N2CCC[C@H]2c2nc(-c3ccc(C)cc3)no2)cc1 | .
CN(C)C(=O)c1ccc(NC(=O)COc2ccc(-c3ccc(Br)cc3)cc2)cc1 | .
Cc1cc(C)c(CNC(=O)c2cc(-c3cnn(C)c3)cc3c2OCCN3C)c(=O)[nH]1 | 32µM
Cn1nc(-c2nc(C3CCOC3)no2)cc1-c1ccccc1 (stereo not drawn) | .
O=C(c1ccc2c(c1)OCO2)N1CCC(c2nnc3n2CCNC3)CC1 | 50µM
COc1ccccc1NC(=O)Cn1cccc1-c1nc(-c2ccc(F)cc2)no1 | .
Cc1cccc(-c2nc(CS(=O)CC(=O)NCc3ccc(Cl)cc3)c(C)o2)c1 (stereo not drawn) | .
COc1ccc(C(=O)NC2CCN(c3cc(-c4ccccc4)[nH]n3)CC2)c(OC)c1 | .
COCCNc1ccc2nnc(-c3ccc(OC)cn3)n2n1 | 40µM
Cc1oc(-c2ccccc2)nc1C(=O)Nc1ccc(S(=O)(=O)NC2CC2)cc1 | .
COc1ccccc1C(=O)Nc1c(NC2CCCCC2)c2ccccc2oc1=O | .
Cc1ncc(C(=O)N[C@H]2CC[C@H]2NC2CCCC2)c(-c2ccccc2)n1 | .
SMILES | KDM5B inh
Fc1ccc(CCc2nc(C3CCOC3)no2)cc1F (stereo not drawn) | .
CSCCNC(=O)c1nc2sccn2c1Br | .
CC(Sc1nc(-c2cccs2)nc2ccccc12)C(=O)NCc1ccco1 (stereo not drawn) | .
CC(c1cccc(-c2cccc(C(=O)N(C)C)n2)c1)N1CCCC1 (stereo not drawn) | .
CCC(=O)N1CCCN(CCN(C)C)c2ccccc21 | .
CCc1cc(=O)oc2c(C)c(OCc3ccc(OC)cc3)ccc12 | .
O=C(COc1ccccc1F)Nc1ccc2c(=O)c3cccc(F)c3oc2c1 | .
C/C(=N/NC(=S)NC(C)C)c1ccncc1 | .
N#Cc1ccc(CN2CCC(c3nc4ccc(F)cc4c(=O)[nH]3)CC2)cc1 | .
O=C(Nc1cccc(F)c1)c1cnc(-c2ccc(F)cc2)nc1-c1ccncc1 | .
CCn1c(C(=O)NCC(=O)NC2CC2)cc2ccccc21 | .
Cn1c2c(c3ccccc31)CN(C(=O)Nc1ccc(Cl)cc1Cl)CC2 | 22µM
O=C(NCC1Cn2cccc2C(=O)N1Cc1cccnc1)c1n[nH]c(=O)c2ccccc12 (stereo not drawn) | .
CC(O)CNc1nc2c(c(=O)n(C)c(=O)n2C)n1Cc1ccccc1 (stereo not drawn) | .
C[C@@H]1CN(C(=O)c2cccc(-c3ncc[nH]3)c2)CC[C@@]1(O)C1CCOCC1 | .
Cc1ccc(NC(=O)Cn2ccn3nc(-c4ccc(F)cc4)c(CO)c3c2=O)c(Cl)c1 | .
Cc1ccc(C(=O)OC(C)C(=O)NC(=O)NC2CC2)c(O)c1 (stereo not drawn) | .
CCCc1ccc(S(=O)(=O)N2CCN(C(=O)C(CC(C)C)NC(N)=O)CC2)cc1 (stereo not drawn) | .
Cn1c(C(=O)N2CCN(C(=O)c3ccc(F)cc3)CC2)cc2ccccc21 | .
Cc1ncoc1C(=O)NCc1cc(Cl)cc2c(C)c(-c3ccccc3)[nH]c12 | 35.5µM
COc1cccc(Nc2ncc3c(n2)C(C)(C(=O)N2CCCC2)CC3)c1 (stereo not drawn) | .
CCc1ccc(C(=O)CSc2n[nH]c(CC)n2)cc1 | .
COc1ccc(/C=C(\C#N)C(=O)Nc2ccccc2C(=O)O)c(OC)c1 | .
COCCn1cc2c3c(cccc31)CN(C(=O)CCCc1ccccc1)CC2 | 25.1µM
CC(=O)c1cccc(NC(=O)O[C@@H]2CO[C@H]3[C@@H]2OC[C@@H]3Nc2nccc(C3CCCC3)n2)c1 | .
SMILES | KDM5B inh
O=C(CCC(=O)Nc1ccc(Cl)cc1Cl)N/N=C/c1c2ccccc2cc2ccccc12 | .
Cc1cccc(C(=O)N2CCC(c3n[nH]c(=O)n3-c3ccccc3)CC2)c1 | .
N#Cc1ccc(CN2CCCCCCNC(=O)[C@@H]3C[C@@H](C(=O)NCCc4cnc[nH]4)C[C@@H]32)cc1 | 20µM
CCCn1cc(-c2ccncc2)cc1C(=O)NCc1ccccc1 | .
Cn1c(=O)n(Cc2cccc(Br)c2)c(=O)c2c1ncn2Cc1ccccc1 | .
CCOc1ccc(N2CC(NC(=O)C(CC)CC)CC2=O)cc1 (stereo not drawn) | .
CC(C)CCN1CCOc2cc(C(=O)Nc3ccccc3)ccc2C1 | .
O=S(=O)(NCc1ccc2c(c1)OCCO2)c1ccccc1Cl | .
CC(=O)c1cccc(NC(=O)c2cccc[n+]2[O-])c1 | .
CCC(CC)C(=O)Nc1ccccc1C | .
CC(C)c1ccc(C(=O)NC(C)c2ccccc2F)cc1 (stereo not drawn) | .
Clc1ccc2c(N/N=C/c3ccccc3)ccnc2c1 | .
N#Cc1cccc(-c2cn3c(n2)N(C(=O)c2cccc(F)c2)CCC3)c1 | 22µM
CCN(CC)c1cc(CCC(=O)NCc2ccccc2OC)ccn1 | 25µM
Cc1cc(=O)oc2cc(OCC(=O)N(C)C3(C#N)CCCCC3)c(Cl)cc12 | .
Cc1ccc(C)c(NC(=O)COC(=O)Cn2cnc3c2c(=O)n(C)c(=O)n3C)c1 | .
CCOCCCNC(=O)c1cc2cc(S(=O)(=O)N(C)C)ccc2n1C | .
CC(C)(C)NC(=O)CSc1ncc(-c2ccc(Cl)cc2)o1 | .
CCN1CCN(c2ccc(NC(=O)c3cccc(S(=O)(=O)NCc4cccs4)c3)cc2)CC1 | .
COc1ncccc1-c1cnc2[nH]cc(CC(=O)Nc3ccccn3)c2c1 | 35µM
O=C(Nc1ccc(-c2nc3ccccc3o2)c(O)c1)c1ccccc1I | .
CSCCNC(=O)c1cc(Br)cn2ccnc12 | 35.5µM
O=c1c2cc(-c3ccc(F)cc3)nn2ccn1CC(O)c1ccc2c(c1)OCO2 (stereo not drawn) | 32µM
COc1cc2c(cc1OC)C(C[C@H]1CN(C(=O)c3cccn3C)CC[C@H]1CC(=O)O)=NCC2 | 32µM
O=C(c1cnn(-c2ccccc2)c1-n1cccc1)N1CCN(c2cccc(Cl)c2)CC1 | .
Cc1cccc(CNC(=O)c2cc(NC(=O)C(C)C)cc3nc(C)ccc23)c1 | 13µM
O=C(c1ccc(F)cc1)N1CC2CC(C1)[C@H]1CCCC(=O)N1C2 (stereo partly drawn) | .
CCS(=O)(=O)N1CCCC(C(=O)NCc2ccncc2)CCNC(=O)CC1 (stereo not drawn) | .
CCc1n[nH]c(CC2CCN(C(=O)c3ccc(OC)c(OC)c3)CC2)n1 | .
O=C1COc2ccc(-c3ccncc3)nc2CN1CCOc1ccccc1 | .
